From PubChem BioAssay
HIF activator: HIF pathway transcriptional activation | U2OS HRE-luciferase reporter, luminescence; normalized: DMSO 0%, desferrioxamine 100% | activation, % at 7.5 µM (by protocol) | actives 0.32% (n = 300,000) | AID 1910;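 active = mean activation of at least 10% of the iron chelator positive control signal, with at least half of replicates also reaching 10%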
HSF-1 act: increases HSF-1 driven luciferase reporter signal; AID 504408; NIH3T3-HGL HSF-1 luciferase reporter, MG132, 8 h; 100% = twice DMSO control signal; actives 1.7% (n = 300,000); activation, % at 9 µM;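 active = mean replicate activation of at least 50% with a set share of replicates each reaching 50%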;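 also: 0% = median of the neutral control wells and 100% = twice that signal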
HSF1 inh: HSF1 inhibition | activity change, negative = inhibition, % at 7.5 µM (by protocol) | actives 0.77% (n = 300,000) | AID 2098 | NIH3T3-HGL HSE-luciferase, MG132-induced, luminescence 8 h; hits give low values;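 active = more than half of replicate wells show activity change below -50%, luminescence cut by over half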;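 also: luciferase reports HSF-1 transcriptional activity via heat shock element; 0% = median of DMSO wells and -100% = zero luminescence signal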
ARNT TACC3 PPI: disrupts binding between human ARNT and TACC3. Q9Y6A5. AlphaScreen His-ARNT PAS-B/GST-TACC3 binding, luminescence; TACC3 fragment carries E629A point mutation. actives 0.66% (n = 390,000). AID 623870. inhibition, % at 9.99 µM;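 active = mean inhibition of replicates at least 50% and at least half of replicates each reaching 50%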;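 also: 0% = complete ARNT plus TACC3 wells and 100% = ARNT alone without TACC3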
HSP90 refold inh: inhibitors of HSP90 luciferase refolding in rabbit reticulocyte lysate | luciferase refolding luminescence, 3 h | inhibition, % at 5.6 µM | actives 0.91% (n = 290,000) | AID 1789;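 active = inhibition above the screen-wide mean plus 3 SD, computed separately per campaign, cut at about 16% in these data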;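 also: 0% = DMSO wells and 100% = 60 µM geldanamycin wells; inhibitors lower the luminescence because luciferase stays unfolded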
Starred values were filed as active, the others as inactive. Sampled rows, rich in hits. Any-hit rate of the full collection: about 3.1%.

Results for C[C@H]1CN([C@@H](C)CO)C(=O)Cc2cc(NS(=O)(=O)c3ccccc3)ccc2O[C@H]1CN(C)C(=O)Nc1cccc2ccccc12 ?
ARNT TACC3 PPI: 10

What do the screens show for `COc1ccccc1-c1cn(CC[C@@H]2CC[C@@H](NC(=O)NC(C)C)[C@H](CO)O2)nn1`?
ARNT TACC3 PPI: -14

Results for Brc1ccc(N/N=C(/N=Nc2nn[nH]n2)c2ccccc2)cc1 ?
HIF activator: 84*; ARNT TACC3 PPI: 45; HSP90 refold inh: -23

How did CCCCn1c(=O)[nH]c(=O)c2c1nc(Cn1ncc(Cl)c(Cl)c1=O)n2CCC do in these assays?
HIF activator: -5; HSF-1 act: -93; HSF1 inh: -93*; ARNT TACC3 PPI: 1; HSP90 refold inh: 4

What do the screens show for `O=C(C[C@H]1C=C[C@H](NS(=O)(=O)c2ccccc2)[C@@H](CO)O1)N1CCc2ccccc2C1`?
ARNT TACC3 PPI: 7

What do the screens show for `Cc1ccc(/C=N/Nc2nncn2N)cc1`?
HIF activator: 3; HSF-1 act: 74*; HSF1 inh: 37; ARNT TACC3 PPI: -7; HSP90 refold inh: -5

What do the screens show for `C[C@@H]1CCCCO[C@@H](CN(C)S(C)(=O)=O)[C@H](C)CN([C@@H](C)CO)C(=O)c2cc(NC(=O)Cc3ccccc3)ccc2O1`?
ARNT TACC3 PPI: 1

What do the screens show for `Cc1c(CCC(=O)N[C@@H](C)C(=O)O)c(=O)oc2cc3occ(-c4ccccc4)c3cc12`?
HIF activator: -2; HSF-1 act: -20; HSF1 inh: -9; ARNT TACC3 PPI: 49*; HSP90 refold inh: -3

Results for O=C1c2cc(O)cc(O)c2C(=O)c2c1cc(O)c([C@@H](CO)CCO)c2O ?
HIF activator: 0; HSF-1 act: 2; HSF1 inh: 3; ARNT TACC3 PPI: 46*

How did CN=C1SC(CC(=O)Nc2ccccc2F)C(=O)N1/N=C/c1ccc(O)c(OC)c1 (stereo not given) do in these assays?
HIF activator: 0; HSF-1 act: 40; HSF1 inh: 20; ARNT TACC3 PPI: -6; HSP90 refold inh: -3

How did O=C(C[C@@H]1C=C[C@@H](NC(=O)C2CCC2)[C@H](CO)O1)NCc1ccncc1 do in these assays?
ARNT TACC3 PPI: -3

What do the screens show for `O=[N+]([O-])c1ccc(O)c(C=Nc2ccc3oc(Cc4ccc(Cl)cc4)nc3c2)c1`?
HIF activator: 0; HSF-1 act: -78; HSF1 inh: -74*; HSP90 refold inh: 1

How did O=C(c1nnsc1S(=O)c1ccc(Cl)cc1)N1CCOCC1 (stereo not given) do in these assays?
HIF activator: -2; HSF-1 act: 267*; HSF1 inh: 194; ARNT TACC3 PPI: -3; HSP90 refold inh: 8

How did O=C(COC(=O)[C@H](Cc1c[nH]c2ccccc12)NC(=O)c1ccc(Cl)cc1)Nc1ccc2c(c1)OCO2 do in these assays?
HIF activator: 0; HSF-1 act: 18; HSF1 inh: 12; ARNT TACC3 PPI: -4; HSP90 refold inh: 7

Results for Cc1ccc(NC(=O)Nc2ccc3c(c2)C(=O)N(C)[C@H]2CC[C@@H](CC(=O)O)O[C@@H]2CO3)cc1 ?
ARNT TACC3 PPI: -13

Results for CC(C)C(=O)NC(c1cccs1)c1cc([N+](=O)[O-])c2cccnc2c1O (stereo not given) ?
HIF activator: 3; HSF-1 act: 44; HSF1 inh: 10; ARNT TACC3 PPI: 60*; HSP90 refold inh: 6

What do the screens show for `COc1cccc(NC(=O)N[C@@H]2CC[C@@H](CC(=O)N3CCN(C)CC3)O[C@@H]2CO)c1`?
ARNT TACC3 PPI: -7

How did CN(C)/C=C/C(=O)c1ccncc1 do in these assays?
HIF activator: 0; HSF-1 act: 23; HSF1 inh: 13; ARNT TACC3 PPI: -5; HSP90 refold inh: 2

What do the screens show for `Cc1cc(Nc2ccc(Br)cc2)n2nc(C)nc2n1`?
HIF activator: 0; HSF-1 act: -1; HSF1 inh: -3; ARNT TACC3 PPI: 11*; HSP90 refold inh: 0

How did O=c1[nH]c(C2CCN(S(=O)(=O)c3cccc([N+](=O)[O-])c3)CC2)nc2c1nnn2Cc1ccccc1 do in these assays?
HIF activator: 0; HSF-1 act: 61*; HSF1 inh: 27; ARNT TACC3 PPI: 1; HSP90 refold inh: 3

What do the screens show for `Cc1ccc(Cn2nnc(C(=O)Nc3cc(C)ccc3C)c2N)cc1`?
HIF activator: 0; HSF-1 act: 104*; HSF1 inh: 61; ARNT TACC3 PPI: 3; HSP90 refold inh: -1

Results for C[C@H](CO)N1C[C@H](C)[C@H](CN(C)C(=O)Nc2ccccc2)Oc2c(NS(C)(=O)=O)cccc2C1=O ?
ARNT TACC3 PPI: -1

What do the screens show for `C[C@@H]1CCCCO[C@H](CN(C)C(=O)Nc2ccc3c(c2)OCO3)[C@@H](C)CN([C@@H](C)CO)C(=O)c2cc(NS(=O)(=O)c3ccccc3)ccc2O1`?
ARNT TACC3 PPI: 6

Results for CCCNC(=O)N[C@H]1CC[C@H](CCn2cc(C3CC3)nn2)O[C@@H]1CO ?
ARNT TACC3 PPI: -4

What do the screens show for `O=C(NCCCN1CCN(c2ccccc2F)CC1)Nc1ccccc1[N+](=O)[O-]`?
HIF activator: 252*; HSF-1 act: 2; HSF1 inh: 1; ARNT TACC3 PPI: 14; HSP90 refold inh: 2

How did COc1cccc(C(=O)Nc2nnc(SCC(=O)NC3CC3)s2)c1 do in these assays?
HIF activator: 1; HSF-1 act: 5; HSF1 inh: -3; HSP90 refold inh: 6

How did O=C(C[C@@H]1CC[C@@H]2[C@H](COC[C@H](O)CN2S(=O)(=O)c2ccccc2)O1)N1CCOCC1 do in these assays?
ARNT TACC3 PPI: -5

Results for CC(C)CN(CC(C)C)c1nc(N)c(C#N)c(CC#N)c1C#N ?
HIF activator: 0; HSF-1 act: 132*; HSF1 inh: 112; ARNT TACC3 PPI: -11; HSP90 refold inh: 5

What do the screens show for `COc1ccc(NC(=O)N2CCCCN3[C@H](CO)[C@H](c4ccc(C#Cc5ccccn5)cc4)[C@H]3C2)cc1`?
ARNT TACC3 PPI: 26

What do the screens show for `CS(=O)(=O)c1ccc(C(=O)OCC(=O)NC23CC4CC(CC(C4)C2)C3)cc1[N+](=O)[O-]`?
HIF activator: 3; HSF-1 act: 51*; HSF1 inh: 26; ARNT TACC3 PPI: -15; HSP90 refold inh: 1

How did CC(=O)Nc1ccc(CCc2nc3ccccc3[nH]2)cc1 do in these assays?
HIF activator: 0; HSF-1 act: 14; HSF1 inh: 4; ARNT TACC3 PPI: -13; HSP90 refold inh: -1

Results for COc1ccc(C(CC(=O)Nc2ccc(C)cn2)N2Cc3ccccc3C2=O)cc1 (stereo not given) ?
HIF activator: 2; HSF-1 act: -4; HSF1 inh: -1; ARNT TACC3 PPI: 35*; HSP90 refold inh: 3

What do the screens show for `CN(C)Cc1c(C(=O)N/N=C/c2ccc(OCc3c(F)cccc3Cl)cc2)nnn1-c1nonc1N`?
HIF activator: 1; HSF-1 act: 108*; HSF1 inh: 55; ARNT TACC3 PPI: 3; HSP90 refold inh: 7

Results for Cc1c(C(=O)N/N=C/c2ccccn2)nnn1-c1nonc1N ?
HIF activator: 0; HSF-1 act: 13; HSF1 inh: 1; ARNT TACC3 PPI: 43*; HSP90 refold inh: 1
